Screens from PubChem.
A selection: hits, their analogues and other compounds. The true share with any hit is near 0.91%.
TR SRC2 fluor cs: Total Fluorescence Counterscreen for Inhibitors of the Interaction of Thyroid Hormone Receptor and Steroid Receptor Coregulator 2; TRb/SRC2 Texas Red total fluorescence interference; actives 0.29% (n = 280,000); Potency, µM (doses to about 106 µM), for inactives: at the highest dose fluorescence change, negative = quenching; active means well fitted curve in either direction with a large enough effect; inconclusive means small, poorly fitted or top-dose-only effect; further: on the % scale 0 is the no-effect control and ±100 the full control effect
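Human TRb ligand-binding domain at 0.6 uM with 20 nM Texas Red SRC2 peptide in Tris buffer containing 1 uM T3 and 5% DMSO, incubated with compound 5 h at ambient temperature. Total fluorescence (555/632 nm) calculated as parallel + 2 × perpendicular.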
RECQ1 helicase: qHTS Assay for Inhibitors of RecQ-Like Dna Helicase 1 (RECQ1); RECQ1 DNA unwinding, red fluorescence kinetic read; actives 0.54% (n = 240,000); Potency, µM (highest dose often 57.3 µM), for inactives: at the top dose activity, negative = inhibition, hits mostly inhibitors; ATP-dependent DNA helicase Q1 (Homo sapiens), P46063;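 further: plate controls were vehicle for no effect and no enzyme for full effect; nearly all actives have a fitted effect of over 30% in size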
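RECQ1T1 50 nM; forked duplex (20 bp + 30-nt ss tails) 200 nM, ATP 2 mM final; pH 8.0, 2 mM MgCl2, 2.5 ug/ml poly(dI-dC); 15 min compound preincubation; discontinuous kinetic read over 2 h at RT.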
TRb SRC2 PPI: qHTS for Inhibitors of the Interaction of Thyroid Hormone Receptor and Steroid Receptor Coregulator 2. Thyroid hormone receptor beta (Homo sapiens), P10828. TRbeta-SRC2 peptide binding, fluorescence polarization; receptor liganded with 1 µM T3. AID 1469, 2008. Potency, µM (series often up to 106 µM), without a hit: top-dose activity change, negative = inhibition, usual class: inhibitors. actives 0.065% (n = 280,000);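 further: plate controls were bound peptide for no effect and peptide without receptor for full effect; nearly all actives have a fitted effect of over 50% in size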
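Polarization signal, normalized between peptide-alone and full complex controls, measured compound effects on T3-liganded human TRb LBD (0.6 uM) binding 20 nM Texas Red SRC2 peptide after 5 hr.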
WRN helicase inh-1: qHTS for Inhibitors of WRN Helicase. Bifunctional 3'-5' exonuclease/ATP-dependent helicase WRN (Homo sapiens), Q14191. WRN helicase unwinding, fluorescent forked duplex, kinetic. Potency, µM (doses to about 114 µM), for inactives: at the highest dose activity change, negative = inhibition, usual class: inhibitors. actives 0.46% (n = 360,000); further: on the % scale 0 is the no-effect control and ±100 the full control effect; nearly all actives have a fitted effect of over 55% in size
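Primary qHTS, 1536-well format. 20 nM WRN + compound, 15 min RT; start with 100 nM forked fluorophore/quencher duplex, 2 mM ATP (final); kinetic read ex 525/em 598 nm.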
BLM helicase inh-1: qHTS Assay for Inhibitors of Bloom's syndrome helicase (BLM); RecQ-like DNA helicase BLM (Homo sapiens), P54132; recombinant BLM DNA unwinding, fluorescence dequenching; Potency, µM (titrated, usually from 56.1 µM), without a hit: at the highest dose activity change, negative = inhibition, hits mostly inhibitors; actives 0.2% (n = 350,000); AID 2528, 2010;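 further: plate controls were vehicle for no effect and no enzyme for full effect; nearly all actives have a fitted effect of over 35% in size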
APE1 inh: qHTS Assay for Inhibitors of the Human Apurinic/apyrimidinic Endonuclease 1 (APE1); DNA repair nuclease/redox regulator APEX1 (Homo sapiens), P27695; AID 2517, 2012; Potency, µM (highest dose often 65.8 µM), inactives show at the top dose activity change, negative = inhibition, actives largely listed as inhibitors; recombinant APE1, TAMRA/BHQ-2 abasic DNA cleavage fluorescence; actives 0.35% (n = 350,000);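 further: plate controls were vehicle for no effect and reference inhibitor for full effect; nearly all actives have a fitted effect of over 55% in size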
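Endonuclease cleavage of a quenched abasic-site DNA duplex (50 nM) by APE1 (0.75 nM) was tracked by TAMRA dequenching. Compounds were preincubated with enzyme 15 min at room temperature; data normalized to buffer-only and DMSO wells plus NSC13755 control.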
WRN helicase inh-2: qHTS for Inhibitors of WRN Helicase: Confirmatory Assay for Cherry-picked Compounds; shares compounds with WRN helicase inh-1; WRN helicase DNA unwinding, fluorescence kinetic; Potency, µM (top dose mostly 57.1 µM), for inactives: at the highest dose activity, negative = inhibition, hits mostly inhibitors; actives 63% (n = 610); further: nearly all actives have a fitted effect of over 65% in size
TO displacement: qHTS for Inhibitors of WRN Helicase: Thiazole Orange DNA Binding Counterscreen | shares compounds with WRN helicase inh-1 | thiazole orange DNA binding displacement, fluorescence | actives 10% (n = 610) | Potency, µM (titrated, usually from 57.1 µM), for inactives: at the top dose activity change, negative = inhibition, usual class: inhibitors;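 further: drop in dye fluorescence marks compound binding to DNA; on the % scale 0 is the no-effect control and ±100 the full control effect; nearly all actives have a fitted effect of over 60% in size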
BLM helicase inh-2: qHTS for Inhibitors of WRN Helicase: BLM Helicase Counterscreen for WRN Inhibitors; shares compounds with WRN helicase inh-1; Recombinant BLM helicase DNA unwinding, red fluorescence; Potency, µM (top dose mostly 57.1 µM), for the others: at the highest dose activity change, negative = inhibition, usual class: inhibitors; actives 60% (n = 610); AID 720503, 2013; further: nearly all actives have a fitted effect of over 60% in size
Starred values were filed as active, the others as inactive; i = inactive; ? = inconclusive; / = not tested or not shown; [ ] = dose if it differs, or a comment. Unless noted, the call rests on the fitted dose curve; in most records, active means well fitted curve in the direction sought with a large enough effect; inconclusive means small, poorly fitted or top-dose-only effect, or another doubt; inactive means no such curve, though single readings can be large; an effect the other way counts as inactive or inconclusive. Potency means the concentration at half of the fitted maximal effect.

SMILES	TR SRC2 fluor cs	RECQ1 helicase	TRb SRC2 PPI	WRN helicase inh-1	BLM helicase inh-1	APE1 inh	WRN helicase inh-2	TO displacement	BLM helicase inh-2
Oc1cc2c(cc1C(c1ccc(Br)cc1)N1CCCC1)OCO2 (stereo unspecified)	-5%	i	10%	45µM*	-10%	-1%	?	-11%	?
O=C1[C@@H]2[C@H]3CC[C@H](C3)[C@@H]2C(=O)N1O	-1%	3%	2%	-13%	3%	?	/	/	/
CC(C)c1ccc(S(=O)(=O)NCCCN2CCOCC2)cc1	/	/	/	0%	/	/	/	/	/
Cc1n[nH]c(C)c1CCc1nc2c3ccccc3nc(SCC(=O)Nc3ccc(F)cc3)n2n1	?	/	-2%	/	-14%	/	/	/	/
O=C(COC(=O)c1cc(S(=O)(=O)N2CCOCC2)ccc1Cl)Nc1ccccc1Cl	/	/	/	-4%	/	-11%	/	/	/
CCCCOCC(C)O (stereo unspecified)	-1%[201 µM]	/	4%[201 µM]	/	/	/	/	/	/
CCCC(=O)NCC(c1ccc2c(c1)OCO2)N1CCN(c2ccc(F)cc2)CC1 (stereo unspecified)	-6%	/	5%	/	-2%	/	/	/	/
Nc1ccc2c(c1)C(=O)C(=O)c1ccccc1-2	1%	3%	2%	35µM*	?	3%	19µM*	?	3.4µM*
N#C/C(=C\c1ccc(-c2ccc(C(=O)O)cc2)o1)C(=O)Nc1ccccc1C(=O)O	-16%	/	4%	/	-7%	/	?	11µM*	19µM*
O=C(Nc1ccc2oc(=O)ccc2c1)c1ccc(-c2cccc([N+](=O)[O-])c2)o1	-1%	-4%	6%	10µM*	5%	2%	?	?	1.5µM*
Cc1ccc(C)c(NC(=O)CN(C)C(=O)c2cccc(-n3cccc3)c2)c1	/	/	/	50µM*	/	3µM*	22µM*	-2%	11µM*
CCCCCCCCCCCCN	-3%[201 µM]	/	0%[201 µM]	/	/	/	/	/	/
CNC(=O)COC(=O)c1ccc(Cl)c(S(=O)(=O)N2CCCC2)c1	-1%	-2%	2%	-7%	0%	-16%	/	/	/
C[C@@H]1NC(=O)N[C@@H]1CCCCCC(=O)O	/	/	/	?	/	/	?	-1%	?
CCOC(=O)c1c(NC(=O)/C=C\C(=O)O)sc(C)c1-c1ccccc1	2%	i	?	7%	-1%	-1%	/	/	/
O=C(Nc1ccc(S(=O)(=O)N(Cc2ccccc2)c2ccccc2)cc1)c1ccc(F)cc1	-1%	/	1%	/	-12%	/	/	/	/
O=C(O)CCCNc1cc(N2CCN(C(=O)c3ccco3)CC2)c2noc3c2c1C(=O)c1ccccc1-3	/	/	/	45µM*	-29%	?	14µM*	295%	19µM*
CC(NC(=O)C(=O)N1CCOCC1)C(c1cccs1)N1CCN(c2ccccc2)CC1 (stereo unspecified)	/	/	/	-3%	1%	-10%	/	/	/
CCCC(=O)NC1=C(Cl)C(=O)c2ccccc2C1=O	/	/	/	25µM*	/	/	-17%	4.8µM*	24µM*
O=C1CC(c2ccc(O)c(O)c2)Oc2c1ccc(O)c2O (stereo unspecified)	-8%	1.6µM*	1%	3.2µM*	4µM*	0.13µM*	1.1µM*	?	0.96µM*
COc1ccccc1/C=C/C(=O)Nc1cccc(S(=O)(=O)NC2=NCCCCC2)c1	-6%	i	0%	-4%	-3%	18%	/	/	/
O=C(O)c1ccc(-n2cccc2/C=C2\SC(=O)N(Cc3cccc(Cl)c3)C2=O)cc1	/	/	/	/	/	/	19µM*	-18%	14µM*
COc1cc(/C=C(\C#N)c2nc3ccc(C)cc3[nH]2)cc([N+](=O)[O-])c1O	-30%	i	8%	?	-19%	?	22µM*	11µM*	12µM*
COc1ccc(Cl)cc1NC(=O)c1c(NCc2sccc2C)sc2c1CCCC2	-2%	/	4%	/	0%	/	-20%	?	?
CC(=O)NC1C(=O)N(CCN2CCOCC2)c2ccc(Cl)cc21 (stereo unspecified)	/	/	/	22µM*	-11%	?	-10%	-12%	-30%
CC[n+]1c(/C=C/C=C/N(C(C)=O)c2ccccc2)sc2ccccc21	16%	-3%	6%	50µM*	-2%	2%	24µM*	i	-15%
C[C@@H](NC(=O)c1nc[nH]c1C(=O)N[C@@H](Cc1ccccc1)C(=O)OCc1ccccc1)c1ccccc1	-3%	-26%	3%	-10%	-15%	-2%	/	/	/
CCN(CC)CCCNc1ccc2ncn3c4ccc(O)cc4c(=O)c1c23	/	/	/	25µM*	/	/	22µM*	i	-62%
COc1ccc(NC(=O)Cn2ccn(Cc3ccccc3)c(=O)c2=O)cc1Cl	-29%	/	3%	/	-12%	/	/	/	/
Cc1cc(C)nc(SCc2nnc(SCC(=O)Nc3nc(-c4ccccc4)cs3)n2C)n1	2%	-4%	-16%	-9%	5%	-2%	/	/	/
